Test results from ChEMBL document CHEMBL1961873, “Compounds: GSK PKIS; Assays: Nanosyn kinase panel” (2012).
Several values for one entry are separate records, joined by “and”; a condition that tells them apart may be missing. Equal entries are not always repeated.

What was measured:
[1] = target: T1, Inhibitor of nuclear factor kappa-B kinase subunit epsilon (Homo sapiens) (UniProt Q14164); details: at 1 µM;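 further: reported values are averaged percent inhibition figures against human IKKε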
T1 sequence (whole entry): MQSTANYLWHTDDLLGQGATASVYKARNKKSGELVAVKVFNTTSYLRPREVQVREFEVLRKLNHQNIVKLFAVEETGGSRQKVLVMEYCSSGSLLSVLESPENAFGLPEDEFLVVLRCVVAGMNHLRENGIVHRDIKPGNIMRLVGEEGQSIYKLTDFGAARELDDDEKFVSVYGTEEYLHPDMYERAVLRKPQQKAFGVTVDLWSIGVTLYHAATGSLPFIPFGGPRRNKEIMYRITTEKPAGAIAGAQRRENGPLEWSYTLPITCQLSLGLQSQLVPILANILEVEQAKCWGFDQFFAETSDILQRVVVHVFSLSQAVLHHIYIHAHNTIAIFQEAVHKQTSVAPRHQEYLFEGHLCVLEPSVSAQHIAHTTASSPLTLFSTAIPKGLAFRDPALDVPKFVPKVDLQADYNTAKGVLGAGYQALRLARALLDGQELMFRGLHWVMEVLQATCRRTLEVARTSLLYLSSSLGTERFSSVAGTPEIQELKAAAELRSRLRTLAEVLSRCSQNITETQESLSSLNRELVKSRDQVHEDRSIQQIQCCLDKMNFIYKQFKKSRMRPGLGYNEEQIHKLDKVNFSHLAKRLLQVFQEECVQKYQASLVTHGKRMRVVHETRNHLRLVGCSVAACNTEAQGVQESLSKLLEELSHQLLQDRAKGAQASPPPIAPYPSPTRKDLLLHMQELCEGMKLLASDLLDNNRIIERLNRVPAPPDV

[2] = target: T2, Serine/threonine-protein kinase Nek1 (Homo sapiens) (UniProt Q96PY6); details: at 0.1 µM
T2 sequence (whole entry): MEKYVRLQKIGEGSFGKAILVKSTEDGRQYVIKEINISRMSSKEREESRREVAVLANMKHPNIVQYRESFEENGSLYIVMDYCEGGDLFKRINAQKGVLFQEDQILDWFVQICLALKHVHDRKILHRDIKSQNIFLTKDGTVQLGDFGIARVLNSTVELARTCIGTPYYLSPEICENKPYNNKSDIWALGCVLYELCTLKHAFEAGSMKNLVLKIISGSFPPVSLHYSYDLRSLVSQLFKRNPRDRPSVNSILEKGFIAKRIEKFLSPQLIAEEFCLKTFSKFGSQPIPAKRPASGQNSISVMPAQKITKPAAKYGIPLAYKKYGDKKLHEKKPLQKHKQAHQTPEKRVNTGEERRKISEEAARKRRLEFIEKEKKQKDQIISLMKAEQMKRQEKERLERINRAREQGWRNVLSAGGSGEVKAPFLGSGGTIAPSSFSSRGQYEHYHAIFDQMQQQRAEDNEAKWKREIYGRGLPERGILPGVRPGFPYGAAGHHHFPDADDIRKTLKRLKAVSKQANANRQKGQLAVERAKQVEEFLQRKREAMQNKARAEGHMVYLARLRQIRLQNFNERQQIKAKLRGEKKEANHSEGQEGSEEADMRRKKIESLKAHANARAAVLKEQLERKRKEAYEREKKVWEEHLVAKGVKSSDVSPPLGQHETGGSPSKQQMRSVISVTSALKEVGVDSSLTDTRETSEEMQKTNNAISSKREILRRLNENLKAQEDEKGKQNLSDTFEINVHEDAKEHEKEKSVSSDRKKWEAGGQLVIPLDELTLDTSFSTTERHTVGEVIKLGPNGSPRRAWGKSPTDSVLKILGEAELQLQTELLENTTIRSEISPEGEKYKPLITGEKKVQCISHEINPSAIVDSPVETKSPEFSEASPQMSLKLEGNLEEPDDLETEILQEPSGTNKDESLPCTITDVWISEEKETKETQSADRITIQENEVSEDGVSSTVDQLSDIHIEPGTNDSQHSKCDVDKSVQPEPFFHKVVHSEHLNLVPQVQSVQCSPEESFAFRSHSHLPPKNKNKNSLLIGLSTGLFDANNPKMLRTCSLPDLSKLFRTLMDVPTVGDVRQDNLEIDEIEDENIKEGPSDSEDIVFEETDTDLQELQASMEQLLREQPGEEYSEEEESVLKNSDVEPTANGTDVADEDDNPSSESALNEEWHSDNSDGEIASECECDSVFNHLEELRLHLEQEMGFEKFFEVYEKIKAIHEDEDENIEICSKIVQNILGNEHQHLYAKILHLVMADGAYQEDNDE

[3] = target: T2, Serine/threonine-protein kinase Nek1 (Homo sapiens); details: at 1 µM
[4] = target: T3, Serine/threonine-protein kinase Nek2 (Homo sapiens) (UniProt P51955); details: at 0.1 µM
T3 sequence (whole entry): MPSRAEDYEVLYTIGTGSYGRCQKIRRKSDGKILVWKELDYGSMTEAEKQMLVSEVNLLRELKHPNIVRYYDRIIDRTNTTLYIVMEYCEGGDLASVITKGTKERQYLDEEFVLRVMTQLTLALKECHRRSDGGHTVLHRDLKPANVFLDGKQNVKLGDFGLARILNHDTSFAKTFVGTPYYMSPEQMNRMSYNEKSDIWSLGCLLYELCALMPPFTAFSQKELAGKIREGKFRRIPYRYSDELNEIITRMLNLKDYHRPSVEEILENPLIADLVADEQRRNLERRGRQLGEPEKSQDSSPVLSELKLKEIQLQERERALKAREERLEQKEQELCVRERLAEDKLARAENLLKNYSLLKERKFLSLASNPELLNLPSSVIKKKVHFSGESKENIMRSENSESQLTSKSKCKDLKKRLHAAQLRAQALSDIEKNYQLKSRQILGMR

[5] = target: T3, Serine/threonine-protein kinase Nek2 (Homo sapiens); details: at 1 µM
[6] = target: Serine/threonine-protein kinase Nek6 (Homo sapiens) (UniProt Q9HC98); details: at 0.1 µM
[7] = target: Serine/threonine-protein kinase Nek6 (Homo sapiens) (UniProt Q9HC98); details: at 1 µM
[8] = target: Serine/threonine-protein kinase Nek7 (Homo sapiens) (UniProt Q8TDX7); details: at 0.1 µM
[9] = target: Serine/threonine-protein kinase Nek7 (Homo sapiens) (UniProt Q8TDX7); details: at 1 µM
[10] = target: T4, Serine/threonine-protein kinase Nek9 (Homo sapiens) (UniProt Q8TD19); details: at 0.1 µM;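 further: reported value is the mean percent inhibition of NEK9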
T4 sequence (whole entry): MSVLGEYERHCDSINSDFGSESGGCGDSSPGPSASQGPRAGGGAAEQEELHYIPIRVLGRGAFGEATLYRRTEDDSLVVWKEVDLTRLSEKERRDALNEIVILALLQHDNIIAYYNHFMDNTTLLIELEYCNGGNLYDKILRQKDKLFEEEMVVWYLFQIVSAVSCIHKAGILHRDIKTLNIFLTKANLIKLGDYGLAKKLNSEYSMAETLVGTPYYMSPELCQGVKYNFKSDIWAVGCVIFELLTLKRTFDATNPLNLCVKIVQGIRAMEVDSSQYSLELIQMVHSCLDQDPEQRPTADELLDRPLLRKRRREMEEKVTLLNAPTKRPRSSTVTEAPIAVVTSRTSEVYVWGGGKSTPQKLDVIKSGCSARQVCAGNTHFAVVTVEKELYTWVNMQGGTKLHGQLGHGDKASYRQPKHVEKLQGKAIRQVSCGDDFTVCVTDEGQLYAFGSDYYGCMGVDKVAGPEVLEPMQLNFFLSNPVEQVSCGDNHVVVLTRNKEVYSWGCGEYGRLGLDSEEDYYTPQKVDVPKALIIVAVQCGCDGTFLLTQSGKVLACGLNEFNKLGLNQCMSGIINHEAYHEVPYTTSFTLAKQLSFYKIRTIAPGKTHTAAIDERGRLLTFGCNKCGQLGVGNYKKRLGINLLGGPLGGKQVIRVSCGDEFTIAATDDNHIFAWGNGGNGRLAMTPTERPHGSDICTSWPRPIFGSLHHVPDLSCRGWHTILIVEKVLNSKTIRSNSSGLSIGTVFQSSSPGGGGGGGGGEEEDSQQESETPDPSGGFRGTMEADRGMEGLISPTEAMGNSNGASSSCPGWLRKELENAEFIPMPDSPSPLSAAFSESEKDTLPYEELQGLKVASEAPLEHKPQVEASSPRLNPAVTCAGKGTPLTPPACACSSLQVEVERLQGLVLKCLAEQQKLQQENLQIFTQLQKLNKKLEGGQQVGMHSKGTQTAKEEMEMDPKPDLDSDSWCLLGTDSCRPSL

Sequence of Serine/threonine-protein kinase Nek6 (Homo sapiens) (Q9HC98 whole entry): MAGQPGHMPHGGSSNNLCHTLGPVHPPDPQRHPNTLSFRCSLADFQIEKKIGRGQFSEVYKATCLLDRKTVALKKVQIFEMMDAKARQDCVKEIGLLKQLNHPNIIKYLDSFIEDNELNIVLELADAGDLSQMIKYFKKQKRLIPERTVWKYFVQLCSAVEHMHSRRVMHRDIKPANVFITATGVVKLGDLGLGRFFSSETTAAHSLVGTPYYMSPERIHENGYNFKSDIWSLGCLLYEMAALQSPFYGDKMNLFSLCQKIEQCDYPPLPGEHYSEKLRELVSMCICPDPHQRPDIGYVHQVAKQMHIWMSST
Sequence of Serine/threonine-protein kinase Nek7 (Homo sapiens) (Q8TDX7 whole entry, looked up): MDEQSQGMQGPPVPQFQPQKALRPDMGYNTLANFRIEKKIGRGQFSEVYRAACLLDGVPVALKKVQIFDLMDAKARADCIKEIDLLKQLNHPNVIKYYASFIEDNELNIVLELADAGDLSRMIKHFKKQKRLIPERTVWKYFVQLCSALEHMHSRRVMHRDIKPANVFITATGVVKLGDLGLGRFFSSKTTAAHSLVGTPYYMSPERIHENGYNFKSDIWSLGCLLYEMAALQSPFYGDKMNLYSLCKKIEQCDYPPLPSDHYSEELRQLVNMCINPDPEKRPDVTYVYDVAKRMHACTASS

Structure (SMILES)	inhibition [1]	inhibition [2]	inhibition [3]	inhibition [4]	inhibition [5]	inhibition [6]	inhibition [7]	inhibition [8]	inhibition [9]	inhibition [10]
CN1CCC(C(=O)Nc2n[nH]c3nc(-c4ccc(O)cc4)c(Br)cc23)CC1	9.87% and 4.68%	2.56% and 2.33%	5.56% and 3.3%	4.35% and 2.88%	2.67% and 2.08%	3.12% and 2.62%	6.77% and 0.79%	7.02% and 1.88%	10% and 8.97%	9.98% and 4.62%
CNC(=O)c1ncccc1Nc1nc(Nc2cc3c(cc2OC)CCCN3C(=O)CN(C)C)nc2[nH]ccc12	10.1%	0.87%	2.58%	4.37%	3.89%	2.87%	-0.46%	3.53%	7.42%	5.86%
COC(=O)Nc1nc2cc(Oc3ccc(NC(=O)Nc4ccccc4)cc3)ccc2[nH]1	5.8%	1.46%	1.92%	3.05%	1.76%	3.54%	0.95%	2.02%	1.72%	4.39%
CCS(=O)(=O)c1ccc(OC)c(Nc2ncc(-c3cccc(C(C)=O)c3)o2)c1	5.1%	1.59%	4.9%	3.34%	2.2%	3.06%	3.18%	2.79%	3.24%	5.45%
Nc1nccc(-c2c(-c3ccc(F)cc3)ncn2C2CCNCC2)n1	-3.35% and 1.18%	-2.75% and -0.7%	0.36% and 1.29%	-3.4% and 0.5%	-4.07% and 0.05%	-2.7% and -2.19%	-2.93% and 2.63%	-2.09% and 0.15%	-4.78% and 0.13%	0.73% and -1.84%
O=C(O[C@H]1CN[C@H](C#Cc2cc3ncnc(Nc4ccc5c(ccn5Cc5cc(F)ccc5F)c4)c3s2)C1)N1CCOCC1	3.8%	2.94%	1.91%	2.01%	7.68%	4.81%	1.23%	4.67%	3.63%	4.24%
COc1cc(N2CCN(C(C)C)CC2)ccc1Nc1nc(Nc2cccc(F)c2C(=O)O)c2cc[nH]c2n1	7.25%	2.08%	5.01%	5.22%	3.86%	2.61%	5.14%	3.58%	3.43%	9.89%
COc1cccc(-n2ncc3c(N/N=C/c4ccc(C(=O)NCCN(C)C)cc4)ncnc32)c1	-5.84%	2.06%	7.24%	0.16%	1.98%	1.11%	0.35%	3.99%	-1.23%	5.54%
CC1=C(C(=O)Nc2ccc3[nH]ncc3c2)C(c2ccc(F)cc2)N=C(c2ccc(C(F)(F)F)nc2)N1 (stereo not given)	3.45%	1.75%	1.45%	3.41%	2.65%	1.87%	-0.45%	3.08%	2.92%	2.7%
CCS(=O)(=O)c1ccc(OC)c(Nc2ncc(-c3cccc(F)c3)o2)c1	8.87%	4.05%	5.27%	6.14%	7.08%	-1.8%	1.24%	4.07%	0.27%	7.49%
O=C1Nc2ccccc2/C1=C1\CCc2cc(O)ccc21	20.3%	3.11%	4.37%	7.09%	5.47%	1.9%	1.99%	5.62%	4.31%	8.42%
Fc1ccc(Nc2nccc(-c3c(-c4ccc(C(F)(F)F)cc4)nn4ncccc34)n2)cc1F	4.2%	1.24%	1.72%	4.93%	4.4%	-0.59%	0.48%	3.33%	2.76%	4.79%
CS(=O)(=O)Nc1ccc(-c2cc(-c3ccccc3)cc(C(N)=O)c2N)cc1	1.3%	1.84%	1.25%	4.07%	2.73%	1.42%	-0.5%	1.35%	6.39%	2.67%
CC(C)c1ccc(-c2cc(-c3c[nH]nc3-c3ccccn3)ccn2)cc1	1.35%	0.4%	0.95%	1.77%	1.63%	1.08%	-0.92%	2.44%	0.94%	3.68%
Nc1nonc1-c1nc2cnccc2n1C1CC1	11.3% and 10.2%	1.72% and 1.48%	6.39% and 2.72%	5.51% and 2.84%	4.67% and 4.04%	3.25% and -0.01%	-0.06% and 2.15%	3.77% and 4.5%	2.89% and 3.28%	8.67% and 3.36%
Cc1cc(O)cc(C)c1/C=C/c1cncc(C(N)=O)c1	91.3%	1.8%	2.95%	3.02%	1.69%	3.18%	1.92%	4.15%	3.89%	5.2%
